The record followed here is PubChem BioAssay.

The inhibition is the relative decrease from the control value, in per cent.

Values without a mark were called inactive. The list shows a part of the results. Active and inactive are the calls of the source. Unless noted, no stated cut-off is given here; in the data, active means inhibition above about 36%; inactive means the rest.

Assay [1] addresses Nuclear receptor coactivator 1 (Homo sapiens) (UniProt Q15788). Description: NCOA1 GAL4-fusion reporter inhibition – cell-based, luminescence, quadruplicate, confirmation (AID 588820;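 active means mean inhibition above 46.68%, the untreated control wells mean plus 3 SD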). The following applies: HEK293 GAL4-SRC1 luciferase reporter, at 3.6 µM, active compounds read high. A general note: In a reporter assay the amount or activity of a reporter protein is the signal.
Assay [2] in a line: repression of VP16-driven luciferase reporter – cell-based, luminescence, high throughput, counter-screen for SRC1 inhibitor project (AID 588824; in the data active means inhibition above about 25%). The following applies: cell-based VP16 transactivation luciferase luminescence; at 3.6 µM; active compounds read high.
Assay [3] deals with Nuclear receptor coactivator 3 (Homo sapiens) (UniProt Q9Y6Q9). As to the kind of experiment: NCOA3 GAL4-fusion reporter inhibition – cell-based, luminescence, quadruplicate, confirmation (AID 588792;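 active means mean inhibition over 43.08%, the solvent-only control mean plus 3 SD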). To be noted: HEK293 GAL4-SRC3 luciferase reporter, at 3.6 µM, active compounds read high.
Assay [4] deals with transactivating tegument protein VP16 (Human herpesvirus 1), Gal4-VP16 luciferase reporter. As to the kind of experiment: repression of VP16-driven luciferase reporter – cell-based, luminescence, high throughput, counter-screen for SRC3 inhibitor project (AID 588794; in the data active means inhibition above about 30%). To be noted: mammalian cells, at 3.6 µM, active compounds read high.
Assay [5] can be described thus: StAR promoter reporter inhibitors, counter-screen for LRH-1 inverse agonist project, cell-based, luminescence, high throughput (AID 651611; in the data active means inhibition above about 28%). The following applies: StAR promoter luciferase reporter counterscreen, at 3.6 µM, active compounds read high. A general note: The purpose of a counterscreen is to sort out artefacts and off-target activity.
Assay [6] has as its target Nuclear receptor subfamily 5 group A member 2 (Homo sapiens) (UniProt O00482). Description: NR5A2 activity suppression in reporter cells – cell-based, luminescence, confirmation (AID 651613; in the data active means inhibition above about 42%). The following applies: cell-based LRH-1 luciferase reporter, inverse agonism; at 3.6 µM; active compounds read high.
Assay [7] concerns the target Steroidogenic factor 1 (Homo sapiens) (UniProt Q13285). Description: inverse agonism at SF1 nuclear receptor – cell-based, luminescence, high throughput, counter-screen for LRH-1 inverse agonist project (AID 651614; in the data active means inhibition above about 44%). The following applies: cell-based SF1 luciferase reporter, at 3.6 µM, active compounds read high.
A short description of assay [8]: compounds suppressing VP16-driven luciferase signal – cell-based, luminescence, high throughput, counter-screen for LRH-1 inverse agonist project (AID 651615; in the data active means inhibition above about 33%). To be noted: Gal4-VP16 luciferase reporter cells, at 3.6 µM, active compounds read high.
For assay [9], the system named is transactivating tegument protein VP16 (Human herpesvirus 1). As to the kind of experiment: compounds suppressing VP16-driven luciferase signal – cell-based, luminescence, single concentration, counter-screen for SRC2 inhibitor project (AID 652007). The following applies: cell-based VP16 transactivation luciferase reporter, at 8.9 µM, active compounds read high.
In assay [10] the target is Nuclear receptor coactivator 2 (Homo sapiens) (UniProt Q15596). Description: inhibition of GAL4-SRC2 driven luciferase expression – cell-based, luminescence, HEK293, triplicate, confirmation (AID 652008;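 active means mean inhibition above 46.5%, the solvent-only control mean plus 3 SD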). To be noted: HEK293 GAL4-SRC2 luciferase reporter, at 8.9 µM, active compounds read high.
Sequence of Nuclear receptor coactivator 2 (Homo sapiens) (Q15596 whole entry, looked up, the tested form may be a part): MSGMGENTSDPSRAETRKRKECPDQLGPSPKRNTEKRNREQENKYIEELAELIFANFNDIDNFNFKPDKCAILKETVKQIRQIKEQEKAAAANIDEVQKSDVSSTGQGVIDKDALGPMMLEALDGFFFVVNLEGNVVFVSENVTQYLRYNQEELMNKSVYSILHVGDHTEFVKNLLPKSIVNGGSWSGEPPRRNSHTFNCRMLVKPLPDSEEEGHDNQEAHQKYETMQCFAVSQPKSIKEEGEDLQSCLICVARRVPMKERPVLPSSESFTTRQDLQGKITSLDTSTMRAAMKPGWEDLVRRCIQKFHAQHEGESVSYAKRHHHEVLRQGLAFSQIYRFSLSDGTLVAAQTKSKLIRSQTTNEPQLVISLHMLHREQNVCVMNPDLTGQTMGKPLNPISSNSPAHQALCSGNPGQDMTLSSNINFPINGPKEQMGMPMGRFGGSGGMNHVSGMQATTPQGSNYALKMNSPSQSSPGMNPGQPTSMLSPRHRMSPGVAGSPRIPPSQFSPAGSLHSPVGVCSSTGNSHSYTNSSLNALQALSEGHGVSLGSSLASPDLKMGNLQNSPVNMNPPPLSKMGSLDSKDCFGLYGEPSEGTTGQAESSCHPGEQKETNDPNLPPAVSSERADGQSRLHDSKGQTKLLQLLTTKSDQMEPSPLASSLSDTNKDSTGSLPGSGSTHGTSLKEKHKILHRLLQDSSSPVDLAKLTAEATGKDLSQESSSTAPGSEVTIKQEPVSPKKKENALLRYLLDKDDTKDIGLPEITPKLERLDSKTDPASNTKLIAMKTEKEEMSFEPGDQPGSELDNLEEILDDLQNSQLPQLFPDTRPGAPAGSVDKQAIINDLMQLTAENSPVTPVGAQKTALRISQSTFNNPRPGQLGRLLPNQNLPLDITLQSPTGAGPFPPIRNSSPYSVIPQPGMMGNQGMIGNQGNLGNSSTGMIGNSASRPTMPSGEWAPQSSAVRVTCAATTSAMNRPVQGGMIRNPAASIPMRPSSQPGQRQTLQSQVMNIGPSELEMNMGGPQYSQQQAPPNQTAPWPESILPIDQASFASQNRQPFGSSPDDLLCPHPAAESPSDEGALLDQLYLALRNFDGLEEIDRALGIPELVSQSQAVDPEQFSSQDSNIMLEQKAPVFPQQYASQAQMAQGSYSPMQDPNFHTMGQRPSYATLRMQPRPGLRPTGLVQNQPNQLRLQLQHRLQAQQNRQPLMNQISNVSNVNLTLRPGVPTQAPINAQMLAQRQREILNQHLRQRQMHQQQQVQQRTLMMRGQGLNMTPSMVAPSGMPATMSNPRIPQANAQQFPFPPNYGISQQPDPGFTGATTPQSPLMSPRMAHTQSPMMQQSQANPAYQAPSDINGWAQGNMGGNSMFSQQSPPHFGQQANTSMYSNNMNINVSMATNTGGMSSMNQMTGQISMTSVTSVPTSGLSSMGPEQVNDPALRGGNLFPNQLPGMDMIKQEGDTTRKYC
Assay [11] has as its target Receptor-interacting serine/threonine-protein kinase 2 (Homo sapiens) (UniProt O43353). Description: inhibitors of RIPK2 association with NOD2 – fluorescence, CHO cells, BLA complementation, triplicate, confirmation (AID 624370;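 active means mean inhibition across replicates above a set limit taken from the earlier primary screen, cut at about 21% in these data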). The following applies: CCF4 FRET, at 4.98 µM, active compounds read high.
A short description of assay [12]: BLA reporter readout interference – cell-based, CHO-K1 CMV-bla, CCF4 FRET, fluorescence, artefact control for NOD2-RIPK2 interaction inhibitor project, confirmation (AID 624371;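 active means mean inhibition above the low-control mean inhibition plus three low-control SD, cut at about 11% in these data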). The following applies: CCF4 FRET ratio, counterscreen, at 4.98 µM, active compounds read high.
Assay [13] deals with Photoreceptor-specific nuclear receptor (Homo sapiens) (UniProt Q9Y5X4). Description: retest of NR2E3-NCOR disrupting agonists – cell-based, luminescence, CHO-S two-hybrid, confirmation (AID 624378;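 active means average inhibition above a cutoff equal to the mean inhibition of all tested compounds plus one SD, cut at about 70% in these data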). The following applies: CHO-S mammalian two-hybrid NR2E3-NCOR, luciferase luminescence; at 3.98 µM; active compounds read high.
Sequence of Photoreceptor-specific nuclear receptor (Homo sapiens) (Q9Y5X4 whole entry, looked up, the tested form may be a part): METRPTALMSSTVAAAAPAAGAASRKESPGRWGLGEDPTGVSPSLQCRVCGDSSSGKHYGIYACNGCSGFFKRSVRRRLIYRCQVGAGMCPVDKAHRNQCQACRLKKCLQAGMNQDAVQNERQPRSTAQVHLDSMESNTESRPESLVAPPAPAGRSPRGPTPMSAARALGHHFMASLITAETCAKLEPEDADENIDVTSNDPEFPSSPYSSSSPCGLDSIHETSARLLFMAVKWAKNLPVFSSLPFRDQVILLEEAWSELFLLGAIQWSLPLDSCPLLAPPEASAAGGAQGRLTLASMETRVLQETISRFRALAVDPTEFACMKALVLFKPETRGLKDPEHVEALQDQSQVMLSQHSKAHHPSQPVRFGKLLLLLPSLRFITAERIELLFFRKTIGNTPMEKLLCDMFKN
Assay [14] can be described thus: nonselective effects on VP16 transactivation – cell-based, luminescence, CHO-S, high throughput, counter-screen for NR2E3 agonist project, confirmation (AID 624379;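 active means mean inhibition above a cutoff equal to the average over all tested compounds plus one standard deviation, cut at about 70% in these data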). To be noted: CHO-S GAL4-VP16 luciferase reporter, at 3.98 µM, active compounds read high.
The nature of assay [15]: reduced OD of V66 E. coli with T4 gene 2 phage – absorbance, RecBCD inhibitor project, confirmation (AID 651982;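 active means mean inhibition over triplicates exceeding the hit threshold derived in the original primary screen, cut at about 11% in these data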). To be noted: E. coli V66 + T4 2- phage, growth OD; at 11.9 µM; active compounds read high.
The nature of assay [16]: bacterial growth inhibition – absorbance, high throughput, counter-screen for RecBCD inhibitor project (AID 651983; in the data active means inhibition above about 20%). To be noted: E. coli viability, absorbance (OD) growth; at 11.9 µM; active compounds read high.
Assay [17] in a line: reduced optical density, T4-challenged addAB+ bacteria – absorbance, E. coli V3065, T4 phage, counter-screen for RecBCD inhibitor project, confirmation (AID 651984;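 active means mean inhibition above the solvent-only control wells' mean plus 3 SD, cut at about 22% in these data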). The following applies: E. coli expressing H. pylori AddAB + T4 phage, OD growth; at 11.9 µM; active compounds read high.
Assay [18] can be described thus: BSA probe fluorescence interference – biochemical, TAMRA-labeled BSA, counter-screen for TCR-CD3 interaction inhibitor project (AID 652035; in the data active means inhibition above about 23%). To be noted: TAMRA-labeled BSA probe fluorescence counterscreen; at 9.4 µM; active compounds read high.
Assay [19] has as its system T-cell receptor (TCR)-CD3 interaction, human. Description: blockers of TCR binding to CD3 – biochemical, fluorescence, TAMRA-labeled TCR probe, confirmation (AID 652036; in the data active means inhibition above about 19%). To be noted: TAMRA-labeled TCR probe fluorescence binding assay; at 9.4 µM; active compounds read high.
Assay [20] concerns the target Oxysterols receptor LXR-beta (Homo sapiens) (UniProt P55055). Description: nonspecific reporter activation via LXR – cell-based, luminescence, HEK293, H. contortus campaign, counter-screen for hcDAF-12 agonist project, confirmation (AID 743027;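 active means mean percent activation of the reporter above a cutoff set as the average over tested compounds plus their standard deviation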). The following applies: HEK293 Gal4-LXR tk-luc reporter, 24 h, at 6.8 µM, active compounds read high, normalized: DMSO 0%, positive control 100%.

The test system of assay [21] is Nuclear hormone receptor DAF-12 (Haemonchus contortus). Description: hcDAF-12 luciferase reporter activation, retest – cell-based, luminescence, HEK293, lit1-tk-luc, triplicate, confirmation (AID 743032;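 active means mean activation across triplicate tests above the threshold derived from the earlier primary screen, cut at about 5.5% in these data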). The following applies: HEK293 hcDAF-12 lit1-tk-luc reporter, at 6.8 µM, active compounds read high.
Assay [22] has as its system DAF-12 nuclear receptor (Heterodera glycines), GAL4-LBD fusion. As to the kind of experiment: hgDAF-12 GAL4 fusion reporter activation, retest – cell-based, luminescence, HEK293, GAL4-LBD fusion, confirmation (AID 743050;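 active means mean activation over triplicate wells above the hit cutoff derived from the earlier primary screen, cut at about 11% in these data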). To be noted: HEK293 GAL4-hgDAF12 luciferase reporter, agonist mode; at 6.8 µM; active compounds read high.
In assay [23] the target is Oxysterols receptor LXR-beta (Homo sapiens) (UniProt P55055). As to the kind of experiment: nonspecific reporter activation via LXR – cell-based, luminescence, HEK293, H. glycines campaign, counter-screen for hgDAF-12 agonist project, confirmation (AID 743051;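 active means mean activation of the triplicate above a set limit carried over from the primary screen, none filed active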). The following applies: HEK293 Gal4-LXR luciferase reporter, 24 h; at 6.8 µM; active compounds read high.
Sequence of Oxysterols receptor LXR-beta (Homo sapiens) (P55055 whole entry, looked up, the tested form may be a part): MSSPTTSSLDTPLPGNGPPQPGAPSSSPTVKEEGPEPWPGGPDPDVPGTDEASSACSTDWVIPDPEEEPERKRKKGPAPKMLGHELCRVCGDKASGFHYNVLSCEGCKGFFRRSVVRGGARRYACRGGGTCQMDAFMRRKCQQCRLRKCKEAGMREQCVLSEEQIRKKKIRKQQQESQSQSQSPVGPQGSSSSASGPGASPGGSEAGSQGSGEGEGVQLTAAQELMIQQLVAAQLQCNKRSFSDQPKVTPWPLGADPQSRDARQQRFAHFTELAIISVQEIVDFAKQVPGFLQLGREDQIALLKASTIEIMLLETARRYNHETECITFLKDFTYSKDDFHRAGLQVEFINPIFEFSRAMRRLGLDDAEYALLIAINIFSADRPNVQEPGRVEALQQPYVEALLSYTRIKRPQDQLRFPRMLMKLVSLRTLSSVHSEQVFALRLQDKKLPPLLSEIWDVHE

Sequence of Nuclear receptor coactivator 1 (Homo sapiens) (Q15788 whole entry, looked up, the tested form may be a part): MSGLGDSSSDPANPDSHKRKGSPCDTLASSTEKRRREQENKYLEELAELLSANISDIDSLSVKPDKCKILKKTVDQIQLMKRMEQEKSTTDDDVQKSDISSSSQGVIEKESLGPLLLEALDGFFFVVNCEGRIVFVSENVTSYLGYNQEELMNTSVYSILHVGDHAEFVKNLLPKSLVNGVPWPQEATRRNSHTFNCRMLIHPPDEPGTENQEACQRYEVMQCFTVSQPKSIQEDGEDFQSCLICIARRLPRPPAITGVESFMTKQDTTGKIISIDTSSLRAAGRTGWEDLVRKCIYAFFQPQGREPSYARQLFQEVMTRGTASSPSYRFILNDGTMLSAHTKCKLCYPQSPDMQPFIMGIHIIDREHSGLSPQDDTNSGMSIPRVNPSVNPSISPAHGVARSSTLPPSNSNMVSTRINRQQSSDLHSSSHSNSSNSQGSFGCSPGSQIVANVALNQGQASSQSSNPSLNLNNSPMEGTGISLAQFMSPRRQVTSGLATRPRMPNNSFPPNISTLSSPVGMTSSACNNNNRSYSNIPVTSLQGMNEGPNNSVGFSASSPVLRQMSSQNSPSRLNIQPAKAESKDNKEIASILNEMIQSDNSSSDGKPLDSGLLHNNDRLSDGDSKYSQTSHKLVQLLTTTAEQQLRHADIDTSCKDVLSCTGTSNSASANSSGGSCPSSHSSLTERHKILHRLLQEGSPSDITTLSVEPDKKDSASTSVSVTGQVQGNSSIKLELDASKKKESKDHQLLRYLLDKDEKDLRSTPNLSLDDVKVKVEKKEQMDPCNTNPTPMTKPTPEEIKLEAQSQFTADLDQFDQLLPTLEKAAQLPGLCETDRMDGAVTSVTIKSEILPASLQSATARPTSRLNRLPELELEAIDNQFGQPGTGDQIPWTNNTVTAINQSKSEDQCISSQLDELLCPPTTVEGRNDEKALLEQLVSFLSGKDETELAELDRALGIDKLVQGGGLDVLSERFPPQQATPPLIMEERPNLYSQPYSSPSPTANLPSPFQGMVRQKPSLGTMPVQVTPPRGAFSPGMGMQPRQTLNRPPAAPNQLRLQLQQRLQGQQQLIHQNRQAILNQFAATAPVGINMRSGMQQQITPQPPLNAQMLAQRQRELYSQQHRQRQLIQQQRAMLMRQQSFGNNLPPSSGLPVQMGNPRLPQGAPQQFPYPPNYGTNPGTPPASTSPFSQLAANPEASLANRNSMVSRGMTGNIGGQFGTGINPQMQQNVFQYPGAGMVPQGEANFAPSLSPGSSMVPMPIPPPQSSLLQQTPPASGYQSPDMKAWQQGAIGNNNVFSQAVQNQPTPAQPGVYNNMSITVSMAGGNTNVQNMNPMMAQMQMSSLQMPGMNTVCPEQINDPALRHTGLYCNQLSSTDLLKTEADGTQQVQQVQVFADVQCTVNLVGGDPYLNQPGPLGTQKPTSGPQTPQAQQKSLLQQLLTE
Sequence of Nuclear receptor subfamily 5 group A member 2 (Homo sapiens) (O00482 whole entry, looked up): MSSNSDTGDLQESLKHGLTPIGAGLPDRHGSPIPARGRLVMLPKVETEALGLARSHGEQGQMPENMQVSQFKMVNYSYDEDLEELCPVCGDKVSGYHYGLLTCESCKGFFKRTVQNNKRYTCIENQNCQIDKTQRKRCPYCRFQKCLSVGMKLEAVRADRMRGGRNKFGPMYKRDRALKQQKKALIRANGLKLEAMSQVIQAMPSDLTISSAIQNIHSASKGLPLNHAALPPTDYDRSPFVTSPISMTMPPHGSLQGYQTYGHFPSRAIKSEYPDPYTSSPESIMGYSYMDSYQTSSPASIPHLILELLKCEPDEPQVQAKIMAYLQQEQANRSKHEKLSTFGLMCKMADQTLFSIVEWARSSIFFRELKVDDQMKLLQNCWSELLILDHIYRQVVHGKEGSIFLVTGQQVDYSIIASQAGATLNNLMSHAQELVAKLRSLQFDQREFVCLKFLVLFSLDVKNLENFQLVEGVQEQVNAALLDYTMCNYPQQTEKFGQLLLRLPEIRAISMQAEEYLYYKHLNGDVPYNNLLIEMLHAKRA
Sequence of Steroidogenic factor 1 (Homo sapiens) (Q13285 whole entry, looked up, the tested form may be a part): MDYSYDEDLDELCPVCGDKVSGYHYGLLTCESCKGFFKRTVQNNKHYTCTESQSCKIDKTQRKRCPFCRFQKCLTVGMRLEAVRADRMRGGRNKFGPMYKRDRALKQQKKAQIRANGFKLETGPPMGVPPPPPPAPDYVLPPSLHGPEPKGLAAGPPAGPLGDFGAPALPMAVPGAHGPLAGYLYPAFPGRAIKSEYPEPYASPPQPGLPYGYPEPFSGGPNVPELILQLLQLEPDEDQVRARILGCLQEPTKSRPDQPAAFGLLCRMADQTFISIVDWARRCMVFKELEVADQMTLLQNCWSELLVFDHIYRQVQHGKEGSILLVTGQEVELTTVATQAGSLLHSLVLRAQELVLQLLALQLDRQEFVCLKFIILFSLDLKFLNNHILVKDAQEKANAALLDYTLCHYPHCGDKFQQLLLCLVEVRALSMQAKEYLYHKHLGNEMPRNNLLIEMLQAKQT

As for `COc1ccc(C(c2nnnn2Cc2ccccc2)N2CCC(n3c(=O)[nH]c4ccccc43)CC2)cc1` (configuration not stated), the inhibition in assay [1] is -42.8%; in [2], -11.4%.
Turning to `CC(C)c1oc(=O)cc2c1[C@@H](O)[C@H]1OC(=O)[C@@]3(C)C[C@@H](O)[C@@H](O)[C@@]2(C)C13` (some centres not stated), the inhibition is 79.4% (active) in [3]; 67.4% (active) in assay [4]; 84.4% (active) in [5]; 104% (active) in assay [6]; 90% (active) in assay [7]; 77.4% (active) in assay [8]. Besides, the values for the inhibition in assay [9] and in assay [10] were 8.02% and 13.1%, respectively.
As to `CCCCn1nnnc1C(CCc1ccccc1)N1CCC(n2c(=O)[nH]c3ccccc32)CC1` (configuration not stated), the inhibition is -23.9% in [1] and 7.75% in assay [2].
For `COC(=O)C1=C(c2ccc(-c3ccccc3)c(F)c2)C[C@@H]2CC[C@H]1N2C(=O)N1CCOCC1` the same measures were 2.48% and 25.3%.
With `CCOC(=O)[C@]12Cc3ccccc3[C@H]1N(C1CCCCC1)C(=O)c1cc(OC)ccc12`, the inhibition in [11] is 61.3% (active); in assay [12] it was 0.28%.
As for `CCCCCCN=C(CC)c1c(O)n(CCCC)c(=O)[nH]c1=O`, the inhibition was 84.2% (active) in [13] and 56.9% in assay [14].
On the same counts, the results for `CC(=NCc1ccc2c(c1)OCO2)c1c(O)[nH]c(=O)[nH]c1=O` are 2.39% and 8.56%.
Consider `N#Cc1c(Br)n(C2OC(CO)C(O)C2O)c2ncnc(N)c12` (configuration not stated), for which the inhibition in [9] was -16.7%; in [10], 54.4% (active).
For `CC1OC(OC2C=C3CCC4C(CCC5(C)C(c6ccc(=O)oc6)CCC45O)C3(C)CC2)C(O)C(OC2OC(CO)C(O)C(O)C2O)C1O` (configuration not stated) the same measures were 63.6% (active) and 48.1% (active).
On the same counts, the results for `CC(=O)OC1C(O)C(C)OC(OC2C(OC(=O)C3CCC4C(C3)OC3(CC(OC(=O)/C=C/c5ccccc5)C(C)CO3)C43CO3)OC(C)C(O)C2OC(C)=O)C1O` (configuration not stated) are 79.4% (active) and 75.2% (active).
With `CCc1nnc(NS(=O)(=O)c2ccc(N=Cc3c(O)n(-c4ccccc4)c(=O)[nH]c3=O)cc2)s1`, the inhibition in assay [15] was 11.7% (active); in [16], 7.85%; in assay [17], 32.1% (active).
In the case of `CC/C(=N\NC(=O)c1ccccc1O)c1c(O)n(Cc2ccccc2)c(=O)[nH]c1=O`, the inhibition in assay [18] is -6.16%; in assay [19], 29.4% (active).
For `COc1ccc(C(=O)C2CN(C)CC2C(=O)c2ccc(OC)cc2)cc1` (configuration not stated), the activation is -0.19% in assay [20] and 0.28% in assay [21].
On to `CC(C)(C)c1ccc(OC(=O)N2CCCCC2)cc1`, for which the results for the activation in assay [22] and in [23] were 14.1% (active) and 0.52%, respectively.
Regarding `O=C(N/N=C/c1c(O)n(Cc2ccccc2)c(=O)[nH]c1=O)c1ccccc1`, the activation in [22] is 1.81%; in assay [23], 0.01%.
